In the supplement of paper PMC10503962 one finds mean motility score data, which are given here for 38 compounds.

The test system of the experiment is Trichuris muris adult worms. The experiment in a line: mean motility score (Paragon pixel variance) of adult worms (arbitrary units); higher = more motile worms, i.e. less anthelmintic effect; extreme values may be limits of the assay. As to conditions: 100 µM; 24 h. Summed up: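 Motility score was obtained through Paragon pixel-variance analysis and averaged across replicate wells. To generate it, single adult Trichuris muris worms taken from infected NOD SCID mice were kept for 24 h at 37°C and 5% CO2 in 96-well plates, each well holding 100 μL RPMI-1640 plus antibiotics and drug at 100 μM (1% v/v DMSO). The plates were then recorded on an automated phenotyping platform (200 frames, 100 ms apart).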
For `CCCCC/C=C\C/C=C\C/C=C\CCCCC(=O)O` [gamolenic acid], the mean motility score came out at 2970. `Cl.Cl.NCCc1c[nH]cn1` [histamine dihydrochloride] returned a mean motility score of 2750. Consider `CSc1ccc(C(=O)c2nc(O)[nH]c2C)cc1` [enoximone], for which the mean motility score stood at 1970. Consider `CCOc1cc(N)c(Cl)cc1C(=O)NCC1CN(Cc2ccc(F)cc2)CCO1` (stereo not drawn) [mosapride], for which the mean motility score stood at 2610. `NCCS` [cysteamine]: the mean motility score was 2360. Regarding `CC[N+](CC)(CC)CCOc1cccc(OCC[N+](CC)(CC)CC)c1OCC[N+](CC)(CC)CC.[I-].[I-].[I-]` [gallamine triethiodide], the mean motility score is 4310. `CCOc1cc(CC(=O)N[C@@H](CC(C)C)c2ccccc2N2CCCCC2)ccc1C(=O)O` [repaglinide] registered a mean motility score of 268.

Consider `NC(=O)N1c2ccccc2C=Cc2ccccc21` [carbamazepine], for which the mean motility score was 3020. As for `CNC1(C)[C@H]2CC[C@H](C2)C1(C)C.Cl` (stereo partly drawn) [mecamylamine hydrochloride], the mean motility score is 3150. The figure for `Nc1ccc(C(=O)O)c(O)c1` [aminosalicylic acid] is 4450. The figure for `C=CC(N)CCC(=O)O` (stereo not drawn) [vigabatrin] is 1690; for `CCOC(=O)[C@H](CCc1ccccc1)N[C@@H](C)C(=O)N1Cc2ccccc2C[C@H]1C(=O)O.Cl` [quinapril hydrochloride] it is 4700; for `CCO[C@@H](Cc1ccc(OCCc2ccc(OS(C)(=O)=O)cc2)cc1)C(=O)O` [tesaglitazar] it is 3880. In turn, `C[C@]12CC[C@@H]3c4ccc(O)cc4CC[C@H]3[C@@H]1CCC2=O` [estrone] yielded a mean motility score of 2280. In turn, `CN(C)CCCOc1nn(Cc2ccccc2)c2ccccc12.Cl` [benzydamine hydrochloride] yielded a mean motility score of 3530.

On to `CN(C)c1nc(N(C)C)nc(N(C)C)n1` [altretamine], for which the mean motility score turned out to be 3430.

Compound `Clc1ccccc1C(c1ccccc1)(c1ccccc1)n1ccnc1` [clotrimazole] registered a mean motility score of 0.

In turn, `N#CC[C@H](C1CCCC1)n1cc(-c2ncnc3[nH]ccc23)cn1` [ruxolitinib] returned a mean motility score of 3070. As for `Cn1cnc([N+](=O)[O-])c1Sc1ncnc2nc[nH]c12` [azathioprine], the mean motility score was found to be 3550. Compound `Cc1ccc(S(=O)(=O)NC(=O)NN2CCCCCC2)cc1` [tolazamide] came in with a mean motility score of 4090. The figure for `CN(C)CCc1c[nH]c2ccc(C[C@H]3COC(=O)N3)cc12` [zolmitriptan] is 3180; for `O=C(O)CNC(=O)c1ccccc1I` [iodohippurate] it is 3580.

As for `CCCc1cc(O)nc(S)n1` [propylthiouracil], the mean motility score came out at 3720. In turn, `Cn1cnc2c1c(=O)[nH]c(=O)n2C` [theobromine] registered a mean motility score of 859. As for `CN(C)CCOC(=O)C(c1ccccc1)C1(O)CCCC1` (stereo not drawn) [cyclopentolate], the figure is 2640; as for `CCOc1cc2ncc(C#N)c(Nc3ccc(OCc4ccccn4)c(Cl)c3)c2cc1NC(=O)/C=C/CN(C)C` [neratinib], 1890; as for `O=C(O)COC(=O)Cc1ccccc1Nc1c(Cl)cccc1Cl` [aceclofenac], 972. `CCCCNc1ccc(C(=O)OCCN(C)C)cc1` [tetracaine] returned a mean motility score of 4810.

On to `Cc1ccc(NC(=O)c2ccc(CN3CCN(C)CC3)cc2)cc1Nc1nccc(-c2cccnc2)n1` [imatinib], for which the mean motility score is 3600.

In the case of `CCOC(=O)n1ccn(C)c1=S` [carbimazole], the mean motility score turned out to be 1610. As for `CCCN[C@H]1CCc2nc(N)sc2C1.Cl.Cl` [pramipexole dihydrochloride], the figure is 3620.

Take `CCN(CC)C(C)CN1c2ccccc2Sc2ccccc21.Cl` (stereo not drawn) [ethopropazine hydrochloride]: the mean motility score is 114.

Compound `O=C(O)[C@@H](O)[C@H](O)C(=O)O` [tartaric acid] returned a mean motility score of 3400.

Consider `CNCc1ccc(-c2[nH]c3cc(F)cc4c3c2CCNC4=O)cc1` [rucaparib], for which the mean motility score came to 1130.

In the case of `CC/C=C\C/C=C\C/C=C\C/C=C\C/C=C\C/C=C\CCC(=O)O` [doconexent], the mean motility score is 4100. The compound `CN(C)C(=O)C(CCN1CCC(O)(c2ccc(Cl)cc2)CC1)(c1ccccc1)c1ccccc1` [loperamide] returned a mean motility score of 0. `C#Cc1cccc(Nc2ncnc3cc(OCCOC)c(OCCOC)cc23)c1` [erlotinib] yielded a mean motility score of 1720.

With `CC1=NS(=O)(=O)c2cc(Cl)ccc2N1` [diazoxide], the mean motility score is 3260.
